Results published in PubChem BioAssay (NCATS).
Inconclusive results are not listed. Active and inactive are the calls of the source. Unless noted, the call rests on the fitted dose curve; in most records, active means well fitted curve in the direction sought with a large enough effect; inconclusive means small, poorly fitted or top-dose-only effect, or another doubt; inactive means no such curve, though single readings can be large; an effect the other way counts as inactive or inconclusive.

Key:
[1] = Primary qHTS for inhibitors of nuclear receptor binding SET domain protein 2 (NSD2) in an isogenic RCH-ACV NSD2 p.E1099K mutant (9B) (AID 1645876); further: nearly all actives have a fitted effect of over 70% in size; further: potency means the concentration at half of the fitted maximal effect
[2] = NCATS anti-infectives library activity on HEK293 viability as a counter-qHTS vs the C. elegans viability qHTS (AID 1745854);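 further: HEK293 cells exposed to compounds for 24 hr before the viability read; on the % scale 0 is the no-effect control and ±100 the full control effect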
Outline: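 HEK293 cells (1,500/well) exposed 24 hr at 37C to 1:5 titrations, up to 41.7 uM final; counter-screen to a C. elegans viability qHTS. Viability by CellTiter-Glo luminescence after 10 min at room temperature; digitonin as control.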

[3] = target: Glutathione peroxidase 1 (Homo sapiens) (UniProt P07203); assay: Primary qHTS Assay for Inhibitors of Recombinant Selenoprotein Glutathione Peroxidase 1 (GPX1) (AID 1845191); further: nearly all actives have a fitted effect of over 65% in size
Outline: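 GR-coupled assay: compounds preincubated 30 min at room temperature with GPX1, then reaction started with CHP; final 10 nM GPX1, 1 mM GSH, 0.5 mM CHP, 0.5 mM NADPH, 100 nM GR, 0.01% BSA, pH 7.5 Tris buffer. NADPH fluorescence (340/450 nm) read at 0 and 15 min.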

[4] = target: Phospholipid hydroperoxide glutathione peroxidase GPX4 (Homo sapiens) (UniProt P36969); assay: Primary qHTS Assay for Inhibitors of Recombinant Selenoprotein Glutathione Peroxidase 4 (GPX4) (AID 1845192); further: nearly all actives have a fitted effect of over 65% in size; further: potency means the concentration at half of the fitted maximal effect
Outline: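 GR-coupled assay: recombinant GPX4 preincubated 30 min with compound at room temperature; final 200 nM GPX4, 1 mM GSH, 0.5 mM cumene hydroperoxide, 0.5 mM NADPH, 100 nM GR, 0.01% BSA, pH 7.5 Tris. NADPH fluorescence (340/450 nm) read at 0 and 15 min.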

[5] = qHTS drug screen for cell cycle checkpoint inhibitors in PARPi-resistant BRCA-mutant ovarian cancer cell lines. (AID 1963452; calls by dose curve); details: PEO1/OlaR viability, CellTiter-Glo luminescence, 96 h, stronger effect = lower value
Outline: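 PEO1, PEO4 and PEO1/OlaR ovarian cancer cells, 600 per well, exposed 96 h at 37C to a dilution series. Viability read by CellTiter-Glo luminescence, normalized to DMSO and empty wells; activity summarized as Z-AUC.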

[6] = target: Rap guanine nucleotide exchange factor 3 (Homo sapiens) (UniProt O95398); assay: Confirmatory qHTS for antagonist of cAMP-regulated guanine nucleotide exchange factor 3 (EPAC1) (AID 1645880); further: nearly all actives have a fitted effect of over 55% in size; further: potency means the concentration at half of the fitted maximal effect
Outline: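 Nucleotide exchange uses 100 nM EPAC1, 250 nM RAP1B-BODIPY-GDP and 50 uM GDP, with compounds in a concentration-titration series. After 5 min at room temperature, fluorescence (480 nm ex/540 nm em) is read every 5 min for 30 min. Data are normalized to control ATA and DMSO.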

[7] = Primary qHTS for inhibitors of nuclear receptor binding SET domain protein 2 (NSD2) in an RCH-ACV wild type WT cells (2C) (AID 1645877); further: nearly all actives have a fitted effect of over 70% in size; further: potency means the concentration at half of the fitted maximal effect
[8] = target: Rap guanine nucleotide exchange factor 3 (Homo sapiens) (UniProt O95398); assay: Confirmatory qHTS for agonist of cAMP-regulated guanine nucleotide exchange factor 3 (EPAC1) (AID 1645881);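 further: EPAC1 catalysed release of BODIPY-GDP from Rap1B seen as fluorescence loss; 100% = effect of cAMP agonist control; nearly all actives have a fitted effect of over 75% in size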
[9] = target: Tyrosine-protein kinase Yes (Homo sapiens) (UniProt P07947); assay: qHTS for small molecule inhibitors of Yes1 kinase: Primary Screen (AID 686947);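 further: plate controls were DMSO with enzyme for no effect and no-enzyme DMSO wells for full effect; nearly all actives have a fitted effect of over 60% in size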
Outline: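 Yes1 (4 nM) preincubated 20 min with compound, then 60 min room-temperature reaction with 0.1 mM ATP and 0.3 mg/mL poly(E4Y) in pH 7.5 Tris, 10 mM MgCl2. ADP measured by ADP-Glo luminescence, normalised to enzyme/no-enzyme controls.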

[10] = qHTS for small molecule inhibitors of Yes1 kinase: Counter Assay (AID 686950);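 further: no kinase present so only ADP-Glo detection of a fixed ADP amount is tested; luminescence from ADP-Glo reporting ADP in a fixed ATP and ADP mixture; series mostly up to about 77 µM; 0% = DMSO wells with ATP plus ADP and -100% = ATP-only wells without ADP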
Outline: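 Enzyme-free detection counter-screen: compounds preincubated 20 min in buffer, then 0.08 mM ATP plus 0.02 mM ADP added for 60 min at room temperature; ADP-Glo luminescence. Buffer 50 mM Tris pH 7.5, 10 mM MgCl2, 150 mM NaCl; normalized to ATP+ADP and ATP-only controls.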

[11] = measured here: PEO1 parental Z-AUC

Chain of Glutathione peroxidase 1 (Homo sapiens) (P07203 whole entry, looked up): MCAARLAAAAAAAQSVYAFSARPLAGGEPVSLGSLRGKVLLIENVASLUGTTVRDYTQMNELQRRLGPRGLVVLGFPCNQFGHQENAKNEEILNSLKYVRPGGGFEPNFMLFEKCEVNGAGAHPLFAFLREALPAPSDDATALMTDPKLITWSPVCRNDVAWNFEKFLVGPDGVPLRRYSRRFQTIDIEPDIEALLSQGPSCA
Chain of Rap guanine nucleotide exchange factor 3 (Homo sapiens) (O95398 whole entry, looked up): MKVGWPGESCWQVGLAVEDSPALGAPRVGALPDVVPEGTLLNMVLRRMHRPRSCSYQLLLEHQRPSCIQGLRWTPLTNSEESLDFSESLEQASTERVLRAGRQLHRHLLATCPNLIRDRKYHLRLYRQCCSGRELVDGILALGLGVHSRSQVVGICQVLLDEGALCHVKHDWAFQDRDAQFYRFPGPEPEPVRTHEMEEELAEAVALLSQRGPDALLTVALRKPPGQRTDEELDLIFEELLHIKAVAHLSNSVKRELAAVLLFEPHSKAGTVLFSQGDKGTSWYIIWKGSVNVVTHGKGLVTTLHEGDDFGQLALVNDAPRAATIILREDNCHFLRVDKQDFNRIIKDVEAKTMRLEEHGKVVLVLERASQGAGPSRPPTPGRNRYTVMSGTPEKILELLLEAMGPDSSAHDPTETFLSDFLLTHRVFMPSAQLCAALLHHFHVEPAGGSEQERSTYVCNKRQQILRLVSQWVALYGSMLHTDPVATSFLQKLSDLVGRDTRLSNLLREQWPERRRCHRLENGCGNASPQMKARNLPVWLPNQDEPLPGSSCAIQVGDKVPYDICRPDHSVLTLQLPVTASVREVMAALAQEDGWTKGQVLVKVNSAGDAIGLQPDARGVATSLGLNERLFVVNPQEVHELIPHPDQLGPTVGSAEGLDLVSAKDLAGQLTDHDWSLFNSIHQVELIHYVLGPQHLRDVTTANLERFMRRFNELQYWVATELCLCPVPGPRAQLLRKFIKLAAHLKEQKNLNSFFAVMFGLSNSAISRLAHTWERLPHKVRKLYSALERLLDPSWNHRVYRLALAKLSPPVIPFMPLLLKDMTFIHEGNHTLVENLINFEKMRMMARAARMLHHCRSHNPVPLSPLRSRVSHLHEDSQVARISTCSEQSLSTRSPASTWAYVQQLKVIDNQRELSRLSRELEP
Chain of Phospholipid hydroperoxide glutathione peroxidase GPX4 (Homo sapiens) (P36969 whole entry, looked up): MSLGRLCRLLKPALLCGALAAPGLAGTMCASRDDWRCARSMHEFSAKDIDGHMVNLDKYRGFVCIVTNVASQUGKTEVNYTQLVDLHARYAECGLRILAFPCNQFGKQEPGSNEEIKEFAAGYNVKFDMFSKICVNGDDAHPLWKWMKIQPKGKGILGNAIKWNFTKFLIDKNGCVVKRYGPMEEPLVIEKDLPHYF
Chain of Tyrosine-protein kinase Yes (Homo sapiens) (P07947 whole entry, looked up): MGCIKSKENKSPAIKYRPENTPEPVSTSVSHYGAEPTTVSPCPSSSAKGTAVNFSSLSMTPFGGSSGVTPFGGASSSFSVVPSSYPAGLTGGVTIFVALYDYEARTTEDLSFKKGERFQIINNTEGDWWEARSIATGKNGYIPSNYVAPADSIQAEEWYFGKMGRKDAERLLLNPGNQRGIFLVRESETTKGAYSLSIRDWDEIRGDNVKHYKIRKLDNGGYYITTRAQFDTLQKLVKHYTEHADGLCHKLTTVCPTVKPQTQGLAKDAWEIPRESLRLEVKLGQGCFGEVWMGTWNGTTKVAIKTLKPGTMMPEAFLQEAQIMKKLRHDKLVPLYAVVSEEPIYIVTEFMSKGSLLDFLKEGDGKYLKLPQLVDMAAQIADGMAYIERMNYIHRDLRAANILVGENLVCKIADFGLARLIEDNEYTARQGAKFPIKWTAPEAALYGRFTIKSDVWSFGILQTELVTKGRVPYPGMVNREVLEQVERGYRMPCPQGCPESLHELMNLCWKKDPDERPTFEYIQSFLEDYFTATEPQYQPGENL

Q: For `NC(=O)c1cc(F)cc2c1C(=O)N(C1CCN(C3CCC(F)(F)CC3)CC1)C2`, which Potency [1] is on record?
A: Its Potency is “inactive”.

Q: What about the outcome [2] of the same compound?
A: Its outcome is “inactive”.

Q: And the Potency [3]?
A: Its Potency is “inactive”.

Q: And the Potency [4]?
A: Its Potency is “inactive”.

Q: What about the Z-AUC [5] of the same compound?
A: The Z-AUC was -0.257 (inactive).

Q: And the Z-AUC [5, 11]?
A: The Z-AUC was -0.805.

Q: What about the Z-AUC ([5]; measured here: PEO4 Z-AUC) of the same compound?
A: The Z-AUC was -0.459.

Q: With `Nc1cc(N)cc(N)c1` as the compound, how does the Potency [6] read?
A: Its Potency is 28 µM (active).

Q: With `CCc1ccc2nc(Nc3cc(Cc4ccccc4)nc(NC4CCC(O)CC4)n3)sc2c1` (stereo not given) as the compound, how does the Potency [7] read?
A: Its Potency is 23.5 µM (active).

Q: And the Potency [3]?
A: Its Potency is “inactive”.

Q: What about the Z-AUC [5] of the same compound?
A: The Z-AUC was -0.86 (inactive).

Q: What about the Z-AUC [5, 11] of the same compound?
A: Its Z-AUC is -0.737.

Q: And the Z-AUC ([5]; measured here: PEO4 Z-AUC)?
A: The Z-AUC was -0.703.

Q: For `Cc1c(CN2CCC(Nc3ncnc4sc(CC(F)(F)F)cc34)CC2)ccc2c1cc(C#N)n2Cc1cn[nH]c1`, which Potency [7] is on record?
A: The Potency was 3.32 µM (active).

Q: What about the Potency [3] of the same compound?
A: The Potency was “inactive”.

Q: What about the Potency [4] of the same compound?
A: Its Potency is “inactive”.

Q: And the Z-AUC [5]?
A: Its Z-AUC is -0.417 (inactive).

Q: And the Z-AUC [5, 11]?
A: The Z-AUC was -0.643.

Q: And the Z-AUC ([5]; measured here: PEO4 Z-AUC)?
A: The Z-AUC was -0.075.

Q: Which results are given for `O=C1CCN(Cc2ccccc2)CCN1[C@H](COc1ccccc1)Cc1ccccc1`?
A: Potency [6]: inactive; Potency [8]: inactive

Q: For `CO[C@H]1C[C@@H]2CC[C@@H](C)[C@@](O)(O2)C(=O)C(=O)N2CCCC[C@H]2C(=O)O[C@H]([C@H](C)C[C@@H]2CC[C@@H](OCCO)[C@H](OC)C2)CC(=O)[C@H](C)/C=C(/C)[C@@H](O)[C@@H](OC)C(=O)[C@H](C)C[C@H](C)/C=C\C=CC=C1C`, which Potency [1] is on record?
A: The Potency was 0.118 µM (active).

Q: What about the Potency [7] of the same compound?
A: Its Potency is 0.0742 µM (active).

Q: And the Potency [3]?
A: The Potency was “inactive”.

Q: What about the Z-AUC [5] of the same compound?
A: The Z-AUC was 0.703 (inactive).

Q: What about the Z-AUC [5, 11] of the same compound?
A: The Z-AUC was 0.778.

Q: And the Z-AUC ([5]; measured here: PEO4 Z-AUC)?
A: The Z-AUC was 0.68.

Q: Which outcome [9] does the source give for `Nc1nonc1-c1nc2cnccc2n1C1CC1` here?
A: Its outcome is “inactive”.

Q: What about the outcome [10] of the same compound?
A: The outcome was “inactive”.

Q: And the Potency [1]?
A: Its Potency is 20.6 µM (active).

Q: And the Potency [7]?
A: The Potency was 8.2 µM (active).

Q: What about the Potency [3] of the same compound?
A: Its Potency is “inactive”.

Q: With `CC(C)(C)S(=O)(=O)c1ccc2nccc(Nc3n[nH]c4ccc(F)cc34)c2c1` as the compound, how does the Potency [1] read?
A: The Potency was 13.2 µM (active).

Q: And the Potency [3]?
A: The Potency was “inactive”.

Q: What about the Potency [4] of the same compound?
A: The Potency was “inactive”.

Q: What about the Z-AUC [5] of the same compound?
A: The Z-AUC was -0.44 (inactive).

Q: What about the Z-AUC [5, 11] of the same compound?
A: Its Z-AUC is -0.407.

Q: And the Z-AUC ([5]; measured here: PEO4 Z-AUC)?
A: The Z-AUC was -0.499.

Q: For `CC/C(=C(/c1ccc(/C=C/C(=O)O)cc1)c1ccc2[nH]ncc2c1)c1ccc(F)cc1Cl`, which Potency [7] is on record?
A: The Potency was 23.5 µM (active).

Q: And the Potency [3]?
A: The Potency was “inactive”.

Q: What about the Potency [4] of the same compound?
A: The Potency was 4.04 µM (active).

Q: And the Z-AUC [5]?
A: Its Z-AUC is 1.39 (inactive).

Q: What about the Z-AUC [5, 11] of the same compound?
A: The Z-AUC was 0.628.

Q: What about the Z-AUC ([5]; measured here: PEO4 Z-AUC) of the same compound?
A: Its Z-AUC is -0.0261.

Q: With `COc1ccccc1-c1nc(SCC(=O)Nc2ccc(C)c(C)c2)n[nH]1` as the compound, how does the Potency [1] read?
A: The Potency was “inactive”.

Q: What about the Potency [3] of the same compound?
A: Its Potency is “inactive”.

Q: For `COc1ccc(SC[C@H](Cc2ccccc2)N2CC[C@@H](C)CCC2=O)cc1`, which Potency [6] is on record?
A: The Potency was “inactive”.

Q: For `CCn1c(-c2nonc2N)nc2cncc(C(=O)N3CC[C@H](N)C3)c21`, which Potency [1] is on record?
A: The Potency was 10.3 µM (active).

Q: What about the Potency [3] of the same compound?
A: Its Potency is “inactive”.

Q: For `C[n+]1ccc(-c2c3nc(c(-c4cc[n+](C)cc4)c4ccc([nH]4)c(-c4cc[n+](C)cc4)c4nc(c(-c5cc[n+](C)cc5)c5ccc2[nH]5)C=C4)C=C3)cc1`, which Potency [7] is on record?
A: The Potency was “inactive”.
